Data reported in PubChem BioAssay AID1117361 (Southern Research Institute, 2015).
Among all 3,600 compounds or so, about 900 (25%) were called active. No rule for the calls is given here. Only a sample is shown. Entries with a potency or affinity are not part of this list.

Molecular target: Protein Tat (Human immunodeficiency virus type 1 group M subtype B (isolate HXB2)) (UniProt P04608)
Assay: HIV-1 Tat–TAR interaction blockers – biochemical, fluorescence polarization, FAM-labeled TAR RNA, counter-screen for Vif-APOBEC3G degradation inhibitor project, dose response (AID 1117361)
Details: Tat-TAR RNA binding; series mostly up to 100 µM; inhibition: at the top concentration

Row | Structure (SMILES) | inhibition | outcome
1 | CCCCc1ccc(-c2nc(N)n[nH]2)cc1 | 1.35% (inactive) | –
2 | COCCCN1CC23C=CC(O2)C(C(=O)O)C3C1=O (stereo not given) | 8.11% (inactive) | –
3 | CC1CCN(c2ccc([N+](=O)[O-])c(SCCO)c2)CC1 | – | inactive
4 | Cc1ccc(S(=O)(=O)NCCCOC(=O)Nc2ccncc2)cc1 | 7.5% (inactive) | –
5 | O=C(C1CCC(CNc2c(N3CCCCC3)c(=O)c2=O)CC1)N1CCN(C2CCCCC2)CC1 (stereo not given) | – | inactive
6 | O=C(CSc1nnnn1-c1ccc2c(c1)CCC2)Nc1ccc2c(c1)OCCO2 | – | inactive
7 | CCOC(=O)c1c(NC(=O)Cn2nnc(-c3ccccc3Cl)n2)sc(C)c1C | 0.68% (inactive) | –
8 | COC(=O)C1=CN(CC2CCCO2)C=C(C(=O)OC)C1c1ccccc1C(F)(F)F (stereo not given) | 4.77% (inactive) | –
9 | COc1ccc(OC)c(NC(=O)CSc2nc3ccccc3c(=O)n2CC2CCCO2)c1 (stereo not given) | 1% (inactive) | –
10 | Cc1cnc(NC(=O)CSc2nnc(CNc3ccc(F)cc3)n2CC2CCCO2)s1 (stereo not given) | 26.6% (inactive) | –
11 | Cc1nn(Cc2ccccc2)c(C)c1C(=O)OCC(=O)c1cc(C)n(C2CC2)c1C | 12.2% (inactive) | –
12 | [O-]/[N+](=C\C=C\c1ccccc1)c1ccccc1 | – | inactive
13 | COc1ccc(C2CC(C(F)(F)F)n3nc(C(=O)NCc4c(C)nn(C)c4C)c(Cl)c3N2)cc1 (stereo not given) | – | inactive
14 | O=S1(=O)Nc2c(ccc3cccnc23)-c2ccccc21 | 2.05% (inactive) | –
15 | CCN(CC)c1ccc(NC2=C(Cl)C(=O)c3ccccc3C2=O)cc1 | 6.6% (inactive) | –
16 | O=C1CSC(c2cccnc2)N1Cc1cccnc1 (stereo not given) | 20.6% (inactive) | –
17 | COc1ccc(OCC(=O)O/N=C(\N)Cc2ccc(Cl)cc2)cc1 | 0.68% (inactive) | –
18 | CCOC(=O)CN(C(=O)CSc1nnc(COc2ccc(OC)cc2)n1CC)c1ccccc1 | – | inactive
19 | Oc1c(C(c2ccccc2)N2CCN(Cc3ccccc3)CC2)sc2ncnn12 (stereo not given) | – | inactive
20 | Fc1ccc(C(CCCn2nnc(-c3cccnc3)n2)c2ccc(F)cc2)cc1 | – | inactive
21 | Cc1nc2cc(NC(=O)Nc3ccc(N4CCOCC4)cc3)ccc2n1C | – | inactive
22 | Cc1cc(CN2C(=O)c3ccccc3C2=O)cc(N2CCOCC2)c1 | – | inactive
23 | Oc1ccccc1/C=N/Nc1nccnc1Cl | 5.46% (inactive) | –
24 | COc1ccc(/C=C/c2nnc(NC(=O)CSc3ccc(C)cc3)s2)cc1 | – | inactive [at 50 µM]
25 | COC(=O)C(NC(=O)c1ccco1)(Nc1nc(C)cs1)C(F)(F)F (stereo not given) | 8.78% (inactive) | –
26 | COC(=O)c1ccc(CSc2nc3ccccc3c(=O)n2-c2ccc(OC)c(OC)c2)o1 | 3.38% (inactive) | –
27 | CCn1cc(C(=O)NCc2ccco2)c2cc(OC)c(OC)cc2c1=O | 2.73% (inactive) | –
28 | C=CCN1C(=O)c2ccc(C(=O)N3CCN(c4ccccc4OC)CC3)cc2C1=O | – | inactive

Row | Structure (SMILES) | inhibition | outcome
29 | COC(=O)c1cc(OC)c(OC)cc1NC(=O)c1ccco1 | – | inactive
30 | C=CCN1C(=O)CSc2ccc(C(=O)NCc3ccco3)cc21 | 10.9% (inactive) | –
31 | CCOC(=O)C1=C(CNCCc2ccc(Cl)cc2)NC(=O)NC1c1ccc2c(c1)OCO2 (stereo not given) | – | inactive
32 | CCSc1nnc(NC(=O)c2ccc3ccccc3n2)s1 | 7.43% (inactive) | –
33 | Cc1cc(C)n(-c2nc(Nc3ccccc3C(F)(F)F)nc(-n3nc(C)cc3C)n2)n1 | – | inactive
34 | O=C(CSc1ccc2nnc(-c3cccnc3)n2n1)NCC1CCCO1 (stereo not given) | – | inactive
35 | Cc1c(NC(=O)/C(C#N)=C/C2CC=CCC2)c(=O)n(-c2ccccc2)n1C (stereo not given) | 6.08% (inactive) | –
36 | O=C(c1ccccc1Cl)N(C(=O)c1ccccc1Cl)c1nccc(-c2cccs2)n1 | 6.08% (inactive) | –
37 | O=[N+]([O-])c1ccc(/C=N/Nc2nc(N3CCCC3)nc(N3CCCC3)n2)o1 | 7.01% (inactive) | –
38 | Cc1ccccc1Cn1cc(NC(=O)c2cc(C3CC3)on2)cn1 | 8.25% (inactive) | –
39 | CCOC(=O)N1CCN(C(=O)C2CCCN(S(=O)(=O)c3ccc(C)cc3)C2)CC1 (stereo not given) | 12.2% (inactive) | –
40 | CCN1CCN(c2ccc(S(=O)(=O)N3CCCCC3)cc2NC(=O)Cc2ccc(Cl)c(Cl)c2)CC1 | – | inactive
41 | Clc1ccc(Nc2nc(C3CC3)cs2)cc1 | – | inactive
42 | CCN(c1cccc(C)c1)S(=O)(=O)c1cnc[nH]1 | – | inactive
43 | Cn1nc(-c2ccc(Cl)cc2)c2cc(C(=O)NCCCN3CCOCC3)sc21 | 3.38% (inactive) | –
44 | Cn1nc(-c2ccc(Cl)cc2)c2cc(C(=O)N3CCN(C(=O)c4ccco4)CC3)sc21 | 2.03% (inactive) | –
45 | O=C(O)CC(Cn1cnnn1)c1ccccc1 (stereo not given) | 12.4% (inactive) | –
46 | COc1ccc(Cl)cc1N(C)C(=O)CCNC(=O)Cn1cnc2ccccc2c1=O | 6.82% (inactive) | –
47 | Cc1csc(=O)n1CC(=O)OCC(=O)c1ccc(Br)cc1 | – | inactive
48 | CCOc1cccc(CN2CCCC(C(=O)Nc3cccc(-n4cccn4)c3)C2)c1 (stereo not given) | 7.68% (inactive) | –
49 | CC(=O)Nc1ccc(S(=O)(=O)Nc2nnc(C(C)C)s2)cc1 | – | inactive
50 | CSc1nc(N2CCOCC2)c2c(c1C#N)CC(C)(C)OC2 | 4.73% (inactive) | –
51 | N#Cc1nc(-c2ccco2)oc1N1CCN(c2ccccc2)CC1 | – | inactive
52 | CCOc1cc(S(=O)(=O)N(CC)CC)c(OCC)cc1-n1cnnn1 | 5.41% (inactive) | –
53 | Cc1nnc(NC(=O)c2ccc(S(=O)(=O)N(C)Cc3ccccc3)cc2)o1 | 3.41% (inactive) | –
54 | CC1(C)CC(Nc2ccc(Nc3ccccc3)cc2)CC(C)(C)N1 | – | inactive
55 | CCC1=C2CC[C@H]3C(=O)NC(=O)[C@H]3[C@H]2[C@@]2(Cc3ccccc3)C(=NCC(=O)OC)OC(=O)N2C1=O | 1.65% (inactive) | –
